Rows were chosen to be rich in hits. Some 17% of all compounds tested hit in one or more screens of this group.
DT40 TDP1 CPT: DT40-hTDP1 cell growth loss with CPT; Potency, µM (titrated, usually from 46.2 µM), inactives show at the top dose activity change, negative = growth inhibition, actives largely listed as inhibitors; 420,000 compounds, 12% hits; chicken DT40 Tdp1-/-;hTDP1 cells + 20 nM CPT, ATP luminescence, 48 h; also: % is scaled to controls: 0 for no effect and ±100 for the full control effect; nearly all actives have a fitted effect of over 55% in size
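Chicken DT40 Tdp1-/- cells complemented with human TDP1, 400 cells/well, exposed to compounds plus 20 nM camptothecin for at least 48 h at 37 C; viability read as ATP content by CellTiter-Glo luminescence.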
TDP1 inh: blocks human tyrosyl-DNA phosphodiesterase 1 | recombinant TDP1, AlphaScreen DNA substrate cleavage | Potency, µM (series often up to 130 µM), for the others: at the highest dose activity change, negative = inhibition, actives largely listed as inhibitors | 350,000 compounds, 0.28% hits | AID 485290; also: % is scaled to controls: 0 for no effect and ±100 for the full control effect; nearly all actives have a fitted effect of over 40% in size
Target sequence (Q9NUW8 whole entry, looked up): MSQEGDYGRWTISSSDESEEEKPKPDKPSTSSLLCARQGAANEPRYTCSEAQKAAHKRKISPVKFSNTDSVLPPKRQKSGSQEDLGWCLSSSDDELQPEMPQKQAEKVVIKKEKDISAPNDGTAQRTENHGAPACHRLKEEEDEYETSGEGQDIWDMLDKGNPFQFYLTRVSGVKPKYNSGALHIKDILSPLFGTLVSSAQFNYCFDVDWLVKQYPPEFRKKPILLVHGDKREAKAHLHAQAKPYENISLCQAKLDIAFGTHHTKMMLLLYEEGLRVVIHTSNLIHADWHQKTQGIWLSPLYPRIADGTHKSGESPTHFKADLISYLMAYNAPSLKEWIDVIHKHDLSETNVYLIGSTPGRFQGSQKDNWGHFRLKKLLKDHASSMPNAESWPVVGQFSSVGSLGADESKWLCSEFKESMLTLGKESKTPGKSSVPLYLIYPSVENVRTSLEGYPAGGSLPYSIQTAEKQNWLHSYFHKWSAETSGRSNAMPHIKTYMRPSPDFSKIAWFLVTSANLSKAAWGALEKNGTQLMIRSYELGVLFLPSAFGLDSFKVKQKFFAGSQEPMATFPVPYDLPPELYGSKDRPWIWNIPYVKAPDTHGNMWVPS
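Tdp1 1 nM final; 15 min RT w/ cpd; substrate 15 nM, 5 min; beads 10 ug/ml, 10 min; AlphaScreen read. Neg ctrl: no enzyme.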
TDP1 cell noCPT: qHTS for Inhibitors of human tyrosyl-DNA phosphodiesterase 1 (TDP1): qHTS in cells in absence of CPT | AID 686978, 2013 | DT40 Tdp1-/- hTDP1 cells, no CPT, ATP luminescence, 48 h | 420,000 compounds, 15% hits | Potency, µM (series often up to 46.2 µM), for the others: at the highest dose activity change, negative = growth inhibition, actives largely listed as inhibitors; also: % is scaled to controls: 0 for no effect and ±100 for the full control effect; nearly all actives have a fitted effect of over 55% in size
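Compound effects on proliferation are scored in DT40 Tdp1-/-;hTDP1 cells in the absence of CPT. ATP levels (CellTiter-Glo luminescence) are recorded after a ≥48 hr, 37 °C incubation.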
ClpP mod: qHTS Assay for Activators of ClpP; ATP-dependent Clp protease proteolytic subunit (Bacillus subtilis (strain 168)), P80244; purified B. subtilis ClpP, FRET peptide cleavage, 20 min; Potency, µM (series often up to 57.5 µM), for inactives: at the highest dose activity change, negative = active; 340,000 compounds, 1.9% hits; active = well fitted falling curve with a large enough effect; inconclusive = small, poorly fitted or top-dose-only effect; inactive = no such curve, though single readings can be large or run the other way; also: the source files actives as falling curves though it sought activators and does not explain the sign; nearly all actives have a fitted effect of over 65% in size
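ClpP 10 microg/mL final, pH 8 Tris/KCl buffer with BSA, glycerol, Tween-20; compound pinned in; FRET-FV substrate; RT 20 min; Ex320/Em430; ΔFRET vs ADEP 5.8 microM, DMSO, no enzyme.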
* marks the source's active call; other numbers are inactive results; u = inconclusive; x = no result shown; [ ] = dose if it differs, or a comment. Unless noted, calls follow the shape of the dose curve; as a rule, active = well fitted curve in the direction sought with a large enough effect; inconclusive = small, poorly fitted or top-dose-only effect, or another doubt; inactive = no such curve, though single readings can be large; an effect the other way counts as inactive or inconclusive. Potency is read from the fitted curve at half-maximal effect.

SMILES	DT40 TDP1 CPT	TDP1 inh	TDP1 cell noCPT	ClpP mod
Cc1cccc(CCNC(=O)C2CC(O)CN2C(=O)Nc2ccccc2)c1 (centres undefined)	-3%	x	0%	1%
CC(C)c1ccc(/C=C/C(=O)n2nnc3ccccc32)cc1	16µM*	-1%	u	-24%
Cc1cc(C(=O)NC(=S)Nc2ccccc2N2CCCC2)ccc1[N+](=O)[O-]	7%	7%	-29%	-1%
CN(C)c1ccc(-c2ccc(CCO)cc2)cc1	-16%	x	-19%	u
CCCS(=O)(=O)NC(=O)C1(C)CCCN(C(=O)Cc2ccc3ccccc3c2)C1 (centres undefined)	6%	x	0%	2%
COc1ccccc1OCCC(=O)OCC(=O)Nc1cccc(Br)c1	2%	2%	-10%	u
CCN(c1cc(C)cc(C)c1)S(=O)(=O)c1nnc(NC(=O)c2cccc(F)c2)s1	12µM*	1%	13µM*	-13%
Cc1ccc(NC(=O)CN2c3cccc4cccc(c34)S2(=O)=O)cc1S(=O)(=O)N1CCOCC1	u	1%	18µM*	u
Cc1nc(NS(=O)(=O)c2ccccc2)sc1C(=O)NNS(=O)(=O)c1ccccc1	-2%	1%	3%	x
COc1ccc(-c2ccc3c(c2)C2CC3CCN2C(=O)OCc2ccccc2)cc1 (centres undefined)	16µM*	x	u	-7%
CCN1C(=O)S/C(=C/c2cn(C)c3ccccc23)C1=O	-4%	3%	-20%	2%
COc1cccc(NC(=O)c2oc3ccccc3c2NC(=O)c2ccc(OC(C)C)cc2)c1	u	6%	u	4%
CN1CCN(c2ncc3c(n2)CCN(Cc2cc(Br)cs2)C3)CC1	16µM*	11%	u	-3%
CC(C)(CO)[C@@H](O)C(=O)NCCCC(=O)O	0%	x	-8%	x
Cc1ccc(F)c(NC(=O)Nc2ccc3snnc3c2)c1	21µM*	3%	21µM*	-2%
CCN(CC)CCn1c(=N)n(CC(O)COc2ccccc2C)c2ccccc21 (centres undefined)	8.2µM*	0%	2.6µM*	1%
CCOc1ccc(CNC(=O)c2c(C)nn(-c3ccc(F)cc3)c2-n2cccc2)cc1	x	3%	x	1%
Cc1ccc2nc(N(CCCN(C)C)C(=O)c3sc4ccccc4c3Cl)sc2c1	16µM*	6%	26µM*	1%
OC(c1nc2ccccc2[nH]1)C(O)c1nc2ccccc2[nH]1 (centres undefined)	10%	x	-22%	1%
Cc1ccc2c(=O)cc(C(=O)Nc3ccc(S(=O)(=O)N(C)c4ccccc4)cc3)oc2c1C	2%	2%	-6%	-4%
COc1ccc2c(c1)NC(c1ccc(Cl)cc1)=NC(c1cccs1)=N2	29µM*	7%	-76%	3%
NS(=O)(=O)c1cccc(NC(=O)COC(=O)Cc2n[nH]c(=O)c3ccccc23)c1	-28%	0%	-20%	-3%
O=C(CSC1=Nc2ccccc2C2=NC(Cc3ccccc3)C(=O)N12)Nc1ccccc1 (centres undefined)	u	-1%	u	u
COc1cccc(Nc2nc3cc(C)ccc3nc2NS(=O)(=O)c2ccc(Cl)cc2)c1	5.2µM*	0%	4.1µM*	-9%
O=C(CSc1ccc([N+](=O)[O-])cn1)Nc1cc(C(F)(F)F)ccc1N1CCOCC1	u	7%	u	1%
SMILES	DT40 TDP1 CPT	TDP1 inh	TDP1 cell noCPT	ClpP mod
COC(=O)[C@]1(Cc2ccccc2)N[C@H](c2ccc(-c3cccc(Cl)c3)cc2)[C@@H]2C(=O)N(C)C(=O)[C@@H]21	16µM*	-2%	u	-18%
COc1ccc(COC(=O)CCc2c[nH]c3ccccc23)cc1F	-1%	x	10%	0%
CCOC(=O)c1c(C)[nH]c(C)c1C(=O)CSc1nc2ccccc2c(=O)n1-c1ccc(Cl)cc1	16µM*	4%	18µM*	-3%
COc1ccc(NC(=O)N2CCCC(C(=O)NCCc3ccccc3)C2)cc1 (centres undefined)	u	0%	u	x
O=C(N/N=C/c1ccc2cccc(OCc3ccccc3)c2n1)c1ccc(Br)cc1	16µM*	2%	u	4µM*
Cc1cc(C)c2[nH]c(O)c(N=NC3=NC(=O)CS3)c2c1	-13%	3%	u	0%
COc1cc(CN(C(=O)Nc2cccc(Cl)c2)c2ccccn2)cc(OC)c1OC	u	4%	u	0%
COc1cc2ccccc2cc1C(=O)Nc1ccc(Cl)c(-c2nc3ccccc3o2)c1	u	0%[12.3 µM]	23µM*	4%
COCC1CCCCN1C(=O)c1ccc2oc(CCCc3ccccc3)nc2c1 (centres undefined)	18µM*	4%	23µM*	-1%
COc1ccc(CNC(=O)CN2C(=O)CCSc3ccc(S(=O)(=O)N4CCCC4)cc32)cc1	-13%	5%	1%	0%
COc1ccc(-c2cnc(OC(C)(C)C)nc2OC(C)(C)C)cc1OC	u	-2%	u	-11%
CS(=O)(=O)Nc1cccc(-c2ccc3ncnc(NCc4cccnc4)c3c2)c1	u	8%	u	x
Cc1ccc(CCNC(=O)C2CCN(Cc3nc(-c4ccccc4C)oc3C)CC2)cc1	13µM*	6%	18µM*	-2%
O=C(NCc1cccc(F)c1)C1CCN(c2nn3cc(-c4ccc(F)cc4)nc3s2)CC1	-26%	1%	u	-1%
Cc1ccc(S(=O)(=O)N2CCC(C(=O)NNC(=O)c3ccccc3O)CC2)cc1	u	x	15µM*	u
CCN(CC)CCN(C(=O)c1ccco1)c1nc2ccc(Cl)cc2s1	u	5%	u	-3%
O=c1c(Cl)c(N2CCC3(CC2)OCCO3)cnn1C12CC3CC(CC(C3)C1)C2	u	x	13µM*	1%
COc1ccc(C(=O)CSc2nnc(-c3cc4ccccc4cc3O)n2Cc2ccco2)cc1	21µM*	-5%	u	0%
Cc1ccc2ncc(C(=O)NC(C)c3ccccc3)c(=O)n2c1 (centres undefined)	u	1%	u	4%
COc1cccc(-c2sc3ccc(OC)cc3c2-c2ccc(OCCN(C)C)cc2)c1	23µM*	11%	16µM*	-29%
CC(=O)/C(N=Nc1cc2c(cc1[N+](=O)[O-])OCCO2)=C(\C)O	u	-3%	26µM*	x
Cc1ccc(S(=O)(=O)N(C)CC(=O)Nc2nc3ccccc3s2)cc1	16µM*	3%	21µM*	-3%
COc1cc2c(cc1OC)CN(c1ccc(C(F)(F)F)cn1)CC2	u	-2%	16µM*	x
COc1ccc(CNC(=O)COC(=O)c2cc(C)oc2C)cc1	-2%	x	-21%	-1%
CCn1c(=S)sc2c(=O)n(CC(=O)Nc3ccc(C(C)=O)cc3)c(C)nc21	-26%	3%	-7%	0%
CCCCC1CN2CCc3c([nH]c4ccccc34)C2(C)C1 (centres undefined)	u	x	18µM*	0%

Source: PubChem BioAssay
